This is a sample that favours compounds with a hit; in the whole collection about 7.4% have one here.
FLuc modulator: inhibits or activates purified firefly luciferase, miR-21 counter-screen; P08659; purified FLuc, Km substrates, luminescence inhibition; Potency, µM (doses to about 57.5 µM), inactives show top-dose activity change, negative = inhibition, actives largely listed as inhibitors; hit rate 6.9% among 360,000;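 note: plate controls were vehicle for no effect and reference inhibitor for full effect; nearly all actives have a fitted effect of over 55% in size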
Target sequence (P08659 whole entry, looked up): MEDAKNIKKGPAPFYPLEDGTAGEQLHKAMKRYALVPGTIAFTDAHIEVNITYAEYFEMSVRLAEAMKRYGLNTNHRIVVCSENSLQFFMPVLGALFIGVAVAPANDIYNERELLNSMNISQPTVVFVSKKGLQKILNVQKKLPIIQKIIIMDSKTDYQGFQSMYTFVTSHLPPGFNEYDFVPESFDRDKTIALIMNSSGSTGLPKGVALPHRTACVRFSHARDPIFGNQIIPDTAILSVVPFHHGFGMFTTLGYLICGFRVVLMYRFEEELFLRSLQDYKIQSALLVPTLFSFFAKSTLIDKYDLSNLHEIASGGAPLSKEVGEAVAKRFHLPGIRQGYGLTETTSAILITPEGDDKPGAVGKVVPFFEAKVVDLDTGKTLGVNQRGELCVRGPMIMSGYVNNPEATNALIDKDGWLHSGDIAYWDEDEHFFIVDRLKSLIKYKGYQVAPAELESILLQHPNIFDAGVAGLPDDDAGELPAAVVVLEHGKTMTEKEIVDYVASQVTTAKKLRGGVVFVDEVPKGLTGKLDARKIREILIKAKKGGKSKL
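Purified P. pyralis luciferase, 10 nM final, with Km-level 10 uM D-luciferin and 10 uM ATP in 50 mM Tris acetate pH 7.5, 10 mM Mg acetate, 0.01% Tween-20, 0.05% BSA; 6-point qHTS titration about 60 µM downward; luminescence read.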
SMN2 splice up: SMN2 splice variant enhancement; hit rate 2.8% among 210,000; Potency, µM (doses to about 46.1 µM), for inactives: top-dose activity change, positive = activation, usual class: activators; AID 1458; HEK293 SMN2-luciferase splicing reporter, luminescence, 30-36 h; note: % of control where 0% means no effect; nearly all actives have a fitted effect of over 55% in size
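HEK293 cells carry an SMN2 […]–luciferase reporter in which exon 7 inclusion puts luciferase in frame. Cells were plated 10-12 h before compound addition, then incubated 30-36 h at 37C. ONE-Glo luminescence was read; sodium butyrate at 4.5 mM final served as control.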
Rab9 prom act: activators of Rab9 promoter; Potency, µM (series often up to 9.22 µM), for inactives: at the highest dose activation, negative = inhibition, hits mostly activators; AID 485297; Huh7 Rab9 promoter-luciferase reporter, luminescence, 24 h; hit rate 2.8% among 320,000; note: % of control where 0% means no effect; nearly all actives have a fitted effect of over 60% in size
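Cells were plated at 1500 per well in reduced-serum medium with 10% FBS and left 2 h. Compound in DMSO was then added for 24 h at 37 °C. Reporter signal was read by luminescence after 10 min with luciferase detection reagent.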
ELG1 genotox: induces genotoxicity in HEK293T cells with luciferase-tagged ELG1. Potency, µM (series often up to 46 µM), inactives show at the top dose activity change, positive = activation, most hits filed as activators. HEK293T ELG1-luciferase reporter, luminescence, 16 h. AID 504466. hit rate 1.3% among 330,000; note: % of control where 0% means no effect; nearly all actives have a fitted effect of over 60% in size
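Genotoxic stress is detected as increased luminescence from luciferase-tagged ELG1 in HEK293T cells, measured with ONE-Glo after a 16 hr treatment at 37 °C.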
NPC1 promoter act: activates the NPC1 promoter | Potency, µM (top dose mostly 9.22 µM), without a hit: at the highest dose activation, hits mostly activators | hit rate 2.4% among 320,000 | Huh7 NPC1 promoter luciferase reporter, 24 h; note: % of control where 0% means no effect; nearly all actives have a fitted effect of over 60% in size
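Readout is luciferase luminescence, reflecting NPC1 promoter activation in stably transfected Huh7 cells after 24 h compound exposure at 37 °C in reduced-serum medium with 10% FBS.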
Starred values were filed as active, the others as inactive; [ ] = remark or other dose. Calls come from the whole dose curve; as a rule, active = well fitted curve in the direction sought with a large enough effect; inconclusive = small, poorly fitted or top-dose-only effect, or another doubt; inactive = no such curve, though single readings can be large; an effect the other way counts as inactive or inconclusive. Potency is the fitted concentration of half-maximal effect.

CCOc1ccc(C(=O)N/N=C(\c2ccccc2)c2ccccn2)cc1 was read as FLuc modulator 19µM*, SMN2 splice up -63%, Rab9 prom act -19%, ELG1 genotox 6% and NPC1 promoter act -22%.
Screening CCCn1c(=N)n(CC(=O)c2cccs2)c2ccccc21 returned FLuc modulator -1%, SMN2 splice up -2%, Rab9 prom act -5%, ELG1 genotox -6% and NPC1 promoter act 0%.
O=C(c1ccccc1)N1CCc2ccccc21 was read as FLuc modulator 1%, SMN2 splice up -9%, Rab9 prom act 12%, ELG1 genotox 0% and NPC1 promoter act -2%.
Screening CCOc1ccccc1NS(=O)(=O)c1cc2[nH]c(=O)c(=O)[nH]c2cc1C returned FLuc modulator -10%.
For CCOc1ccccc1CNC(=O)c1cc2c(=O)n(Cc3cccnc3)ccc2nc1C the results were FLuc modulator 2%.
For O=C(COC(=O)c1nc(Cl)ccc1Cl)c1ccc(Cl)s1 the results were FLuc modulator inconclusive, SMN2 splice up 1%, Rab9 prom act -6%, ELG1 genotox 1% and NPC1 promoter act 5%.
`Cc1cccc(C)c1Nc1c(-c2ccc(Cl)s2)nc2ncccn12` gave FLuc modulator -10% and SMN2 splice up -9%.
For O=C(Nc1ccc2nc(SCCOc3ccccc3)sc2c1)c1ccc2c(c1)OCO2 the results were FLuc modulator -14%.
`C/C(=N\NC(=O)c1ccc2c(c1)OCO2)c1cccnc1` gave FLuc modulator inconclusive, Rab9 prom act 3.5µM*, ELG1 genotox inconclusive and NPC1 promoter act inconclusive.
Screening CC(C)NC(=O)Cn1ncn2c(cc3cc(F)ccc32)c1=O returned FLuc modulator 0% and SMN2 splice up -9%.
For CC(C)Cc1ccc(S(=O)(=O)Nc2cc3c(cc2N2CCOCC2)n(C)c(=O)c(=O)n3C)cc1 the results were FLuc modulator 1%.
For Cc1cc(C)cc(CC2CC(=O)N(c3nc(C)cc(C)n3)C2=O)c1 (configuration not stated) the results were FLuc modulator 21µM*, SMN2 splice up -1%, Rab9 prom act inconclusive, ELG1 genotox 15% and NPC1 promoter act 29%.
For CSc1ccc(CCNc2ncnc3onc(-c4ccc(Cl)cc4)c23)cc1 the results were FLuc modulator -11%.
Screening CS(=O)(=O)c1ccccc1C(=O)Nc1ccc(-c2nc3ccccc3o2)cc1 returned FLuc modulator 24µM*, Rab9 prom act inconclusive, ELG1 genotox 9% and NPC1 promoter act inconclusive.
O=C1NC(c2ccc(Br)cc2)Nc2sc3c(c21)CCC3 (configuration not stated) was read as FLuc modulator inconclusive, SMN2 splice up -15%, Rab9 prom act inconclusive, ELG1 genotox 12% and NPC1 promoter act inconclusive.
`COc1ccc(NC(=O)Cc2nnc(SCC(=O)Nc3ccccc3)n2C)cc1` gave FLuc modulator 17µM*, Rab9 prom act 6%, ELG1 genotox 2% and NPC1 promoter act 3%.
`Oc1cc2c(cc1O)C1c3ccc(O)c(O)c3OCC1(O)C2` (configuration not stated) gave FLuc modulator 8.5µM*, SMN2 splice up -106%, Rab9 prom act 9%, ELG1 genotox 1% and NPC1 promoter act 1%.
Screening Cn1c(=NC(=O)COc2ccccc2)sc2ccccc21 returned FLuc modulator 13µM*, SMN2 splice up 13µM*, Rab9 prom act 2µM*, ELG1 genotox 0% and NPC1 promoter act 3.5µM*.
Screening CCOC(=O)Cc1csc(N/N=C/c2ccccc2)n1 returned FLuc modulator 15µM*, SMN2 splice up 3%, Rab9 prom act 20%, ELG1 genotox 9% and NPC1 promoter act 29%.
Screening Cc1cc(NCCN2CCOCC2)n2nc(C)c(-c3ccccc3)c2n1 returned FLuc modulator -8%, SMN2 splice up 10%, Rab9 prom act 0%, ELG1 genotox 3% and NPC1 promoter act 1%.
For O=C(c1cc(COc2ccc(F)cc2Cl)on1)N1CC2C[C@@H]3CC1C[C@H](C2)C3 the results were FLuc modulator 6.7µM*, Rab9 prom act 2.5µM*, ELG1 genotox 9.2µM* and NPC1 promoter act 3.2µM*.
For Cc1ccc(-n2ncc3c(N4CCN(C)CC4)ncnc32)cc1 the results were FLuc modulator 3µM*.
For Cc1ccc(NC(=O)CN2C(=O)COc3ccc(S(=O)(=O)NC4CCCC4)cc32)cc1Cl the results were FLuc modulator -15%.
Cc1ccc2nc(-c3ccc(NC(=O)COC(=O)c4ccc([N+](=O)[O-])o4)cc3)sc2c1 was read as FLuc modulator 1.3µM*, SMN2 splice up 0.71µM*, Rab9 prom act 0.45µM*, ELG1 genotox 1.3µM* and NPC1 promoter act 0.4µM*.
For COc1cc(/C=C2/C(=N)N3C(=NC2=O)SN=C3S(C)(=O)=O)ccc1OS(=O)(=O)c1ccc(C)cc1 the results were FLuc modulator -19%, Rab9 prom act 0%, ELG1 genotox -1%[9.26 µM] and NPC1 promoter act 0%.
For CCCN(C(=O)NCc1noc2ccc(C)cc12)c1ccc(Cl)c(Cl)c1 the results were FLuc modulator -16%.
For CN1CCN(C(=O)c2ccc3c(c2)N(Cc2ccc(Cl)cc2)C(=O)c2ccccc2S3(=O)=O)CC1 the results were FLuc modulator 0% and SMN2 splice up 1%.
For O=S(=O)(Nc1cccc(S(=O)(=O)N2CCCCCC2)c1)c1ccccc1 the results were FLuc modulator -13%, Rab9 prom act -2%, ELG1 genotox -2% and NPC1 promoter act -1%.
For O=S(=O)(c1ccc2c(c1)OCCO2)N1CCN(S(=O)(=O)c2ccc3c(c2)OCCO3)CC1 the results were FLuc modulator 0.6µM*, Rab9 prom act 0.4µM* and NPC1 promoter act 0.35µM*.
For CC(=O)c1ccc(Nc2ccc3cc(S(=O)(=O)N4CCCC4)ccc3n2)cc1 the results were FLuc modulator -12%.
`CN(C(=O)CSc1ncnc2scc(-c3ccccc3)c12)C1CCS(=O)(=O)C1` (configuration not stated) gave FLuc modulator 0%, SMN2 splice up 8%, Rab9 prom act -2%, ELG1 genotox 3% and NPC1 promoter act 1%.
CCCCS/C(N)=N/N=C/c1cc(C)ccc1O was read as FLuc modulator 17µM*, SMN2 splice up 15%, Rab9 prom act 5%, ELG1 genotox inconclusive and NPC1 promoter act 18%.
CCCCC(=O)Nc1cc(C(=O)NCCc2ccccc2)ccc1Cl was read as FLuc modulator -4%, SMN2 splice up 7.9µM*, Rab9 prom act 2.5µM*, ELG1 genotox inconclusive and NPC1 promoter act 2.2µM*.
`Cc1cc(C)c(C(=O)CSc2nc3ccccc3c(=O)[nH]2)cc1C` gave FLuc modulator -10%, SMN2 splice up -26%, Rab9 prom act -6%, ELG1 genotox -2% and NPC1 promoter act -13%.

Screening data as filed in PubChem.
